The text below walks through data of PubChem BioAssay AID2620 (National Center for Advancing Translational Sciences (NCATS), 2010).

This assay has as its target Pyruvate kinase PKM (Homo sapiens) (UniProt P14618). In words: Secondary LDH Assay for Activators of Human Pyruvate Kinase M1 Isoform: for Probe SAR. The conditions noted are these: purified hPK-M1, LDH-coupled NADH fluorescence kinetic; series mostly up to 58.2 µM. The procedure, abridged: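 10 nM hPK-M1 coupled to 1 uM LDH, with 0.1 mM PEP, 4.0 mM ADP, 0.2 mM NADH, 50 mM Tris pH 8.0, 200 mM KCl, 15 mM MgCl2 (final). NADH fluorescence depletion followed kinetically 3-6 min; initial rates normalized to uninhibited controls.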

Inconclusive results are not listed. Active and inactive are the calls of the source. The call rests on the fitted dose curve; in most records, active means well fitted curve in the direction sought with a large enough effect; inconclusive means small, poorly fitted or top-dose-only effect, or another doubt; inactive means no such curve, though single readings can be large or run the other way.

Sequence of Pyruvate kinase PKM (Homo sapiens) (P14618 whole entry, looked up, canonical isoform): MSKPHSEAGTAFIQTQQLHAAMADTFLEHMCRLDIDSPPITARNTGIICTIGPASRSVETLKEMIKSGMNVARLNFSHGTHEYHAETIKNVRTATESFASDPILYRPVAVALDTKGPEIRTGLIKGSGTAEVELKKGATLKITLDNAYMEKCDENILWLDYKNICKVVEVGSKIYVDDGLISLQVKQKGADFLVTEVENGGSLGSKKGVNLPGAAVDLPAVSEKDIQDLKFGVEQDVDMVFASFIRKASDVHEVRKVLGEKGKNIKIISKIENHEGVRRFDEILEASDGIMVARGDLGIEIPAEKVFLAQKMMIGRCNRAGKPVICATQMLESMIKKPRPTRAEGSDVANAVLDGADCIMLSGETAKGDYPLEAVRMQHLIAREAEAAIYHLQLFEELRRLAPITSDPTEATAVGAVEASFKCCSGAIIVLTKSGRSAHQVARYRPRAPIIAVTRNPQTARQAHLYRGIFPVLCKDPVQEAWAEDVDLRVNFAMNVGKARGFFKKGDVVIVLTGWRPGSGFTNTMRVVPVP

As to `Cc1ccc(NS(=O)(=O)c2cc3c(cc2-c2cn[nH]c2)NC(=O)CO3)cc1C`, the call was inactive.
Consider `Cc1cc(N2C(=O)c3ccccc3C2=O)no1`, for which the result was inactive.
With `O=C1CCc2cc(S(=O)(=O)Nc3ccccc3-c3ccccc3)ccc2N1`, the outcome was inactive.
In the case of `CCNc1cccc(S(=O)(=O)N2CCCN(S(=O)(=O)c3ccc4c(c3)OCCO4)CC2)c1`, the call was inactive.
Consider `Cc1ccc(NS(=O)(=O)c2ccc3c(c2)CC(=O)N3)cc1C`, for which the compound was called inactive.
As to `Cc1ccc(OC2=NS(=O)(=O)c3ccccc32)cc1`, the compound was called inactive.
Turning to `O=S(=O)(c1ccc2c(c1)OCCO2)N1CCN(S(=O)(=O)c2c(F)cccc2F)CC1`, the outcome was inactive.
With `O=C1c2ccccc2C(=O)N1c1cc(=O)c2ccccc2[nH]1`, the compound was classed as inactive.
As for `O=C1CCc2cc(S(=O)(=O)Nc3cccc(Br)c3)ccc2N1`, the call was inactive.
As for `COc1ccccc1OC1=NS(=O)(=O)c2ccccc21`, the entry is “inactive”; as for `Cc1ccc(NS(=O)(=O)c2ccc3[nH]c(=O)[nH]c3c2)cc1C`, “inactive”; as for `Cc1cc(NS(=O)(=O)c2ccc3c(c2)CCC(=O)N3)ccc1Cl`, “inactive”.
In the case of `Cc1ccc(NS(=O)(=O)c2ccc3ccccc3c2)cc1C`, the compound was classed as inactive.
With `O=C1CCc2cc(S(=O)(=O)Nc3cc(F)cc(Cl)c3)c(F)cc2N1` the entry was “inactive”; with `Cc1ccc(NS(=O)(=O)c2cc3c(cc2N2CCCCC2)NC(=O)CC3)cc1C`, “inactive”.
In the case of `O=C1CCc2cc(S(=O)(=O)Nc3ccc4c(c3)OCCO4)ccc2N1`, the compound was called inactive.
For the compound `Cc1ccc(C)c(OC2=NS(=O)(=O)c3ccccc32)c1`, the outcome was inactive.
With `O=C1c2ccccc2C(=O)N1c1cccc(O)c1` the entry was “inactive”.
